# Sa RN4220 lethal – kills Staphylococcus aureus RN4220; 330,000 tested, 0.33% active; AID 1259311; inhibition, % (concentration not given with the values); S. aureus RN4220 growth, OD600, 16 h; in the data active means inhibition above about 85%;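 further: plate controls were untreated cells for no effect and reference antibiotic for full effect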
# Mtb hypoxia inh – reduces hypoxia-regulated biosensor signal in M. tuberculosis; M. tuberculosis hypoxia-regulated fluorescent reporter, fluorescence; fluorescence inhibition, % (test concentration not listed); 300,000 tested, 0.1% active; in the data active means fluorescence inhibition mostly above about 23%, no sharp cut-off; inactive means mostly below about 17%
# ugtP null kill – kills S. aureus RN4220 lacking UgtP. growth inhibition, % (concentration not given with the values). S. aureus RN4220 ugtP deletion, OD600 growth, 16 h. 330,000 tested, 0.54% active; in the data active means growth inhibition above about 68%;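 further: plate controls were untreated wells for no effect and antibiotic for full effect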
# RecA intein inh – inhibitors of M. tuberculosis RecA intein splicing; P9WHJ3; cell-free RecA intein splicing, fluorescence; inhibition, % (test concentration not listed); 290,000 tested, 0.75% active; in the data active means inhibition above about 30%;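 further: 0% = vehicle wells and 100% = reference inhibitor control wells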
# Target sequence (P9WHJ3 whole entry, looked up): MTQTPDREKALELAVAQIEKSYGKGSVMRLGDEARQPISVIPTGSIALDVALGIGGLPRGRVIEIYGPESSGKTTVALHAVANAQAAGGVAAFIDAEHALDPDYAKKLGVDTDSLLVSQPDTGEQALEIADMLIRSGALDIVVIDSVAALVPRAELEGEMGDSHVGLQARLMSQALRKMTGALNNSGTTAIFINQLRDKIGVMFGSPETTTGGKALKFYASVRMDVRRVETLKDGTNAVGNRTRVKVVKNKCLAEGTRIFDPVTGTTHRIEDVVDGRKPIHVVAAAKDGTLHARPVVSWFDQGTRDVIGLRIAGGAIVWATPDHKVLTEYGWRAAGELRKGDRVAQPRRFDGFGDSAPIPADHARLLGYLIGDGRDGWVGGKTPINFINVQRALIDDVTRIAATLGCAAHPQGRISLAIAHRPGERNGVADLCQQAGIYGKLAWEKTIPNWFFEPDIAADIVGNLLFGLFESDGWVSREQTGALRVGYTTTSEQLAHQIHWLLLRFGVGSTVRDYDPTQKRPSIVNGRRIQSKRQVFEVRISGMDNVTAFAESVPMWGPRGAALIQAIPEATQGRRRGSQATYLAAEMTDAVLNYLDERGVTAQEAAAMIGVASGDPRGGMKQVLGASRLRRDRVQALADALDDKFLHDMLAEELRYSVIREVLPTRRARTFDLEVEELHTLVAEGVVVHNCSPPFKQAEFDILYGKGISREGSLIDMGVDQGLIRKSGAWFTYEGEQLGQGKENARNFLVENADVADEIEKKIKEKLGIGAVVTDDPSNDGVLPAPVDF
# BJeLR lethal – kills HRASV12-expressing BJeLR cells. 300,000 tested, 0.17% active. BJeLR (HRASV12) viability, CellTiter-Glo ATP luminescence, 48 h. inhibition, % (concentration not given with the values). AID 1554; in the data active means inhibition above about 50%
# CCHF vOTU inh-1 – blocks the CCHF virus ovarian tumor domain protease | inhibition, % at 11.5 µM | CCHFV vOTU protease, Pep-AMC fluorescence | 370,000 tested, 0.55% active | AID 651958; further: 0% = vehicle wells with enzyme and 100% = no enzyme wells
# CCHF vOTU inh-2 – confirmation of CCHF virus vOTU protease inhibitors. shares compounds with CCHF vOTU inh-1. Recombinant CCHFV vOTU, Pep-AMC fluorescence. inhibition, % at 11.5 µM. 1,900 tested, 17% active
# Starred values were filed as active, the others as inactive; / = not tested or not shown. Only some compounds are listed: those with a hit (about 1.6% of all), similar ones and a draw of the others. Unless noted, no stated cut-off is given here; in the data, active means inhibition above about 30%; inactive means the rest.
SMILES,Sa RN4220 lethal,Mtb hypoxia inh,ugtP null kill,RecA intein inh,BJeLR lethal,CCHF vOTU inh-1,CCHF vOTU inh-2
N#Cc1cccc(CN2CCC(=O)N(C(CO)Cc3ccccc3)CC2)c1 (configuration not stated),7,6,1,/,/,/,/
CN1C(=O)C2C(C=Cc3ccccc3)N3C(=O)CN(Cc4ccccn4)C(=O)[C@@]3(Cc3ccccc3)C2C1=O (some centres not stated),4,5,-4,/,/,/,/
O=[N+]([O-])c1ccc(S(=O)(=O)Nc2nc(-c3ccccc3)cs2)cc1,3,-3,-5,4,-7,13,/
CC(C)(C)S(=O)N1Cc2cc(C(=O)N3CCc4ccccc4C3)nc(-c3cccc(-c4cccnc4)c3)c2[C@@H]1CCO (some centres not stated),/,/,/,/,/,37*,9
COc1ccccc1-c1cc(=O)c2c(O)ccc([N+](=O)[O-])c2o1,25,25,23,-1,-19,3,/
O=[N+]([O-])c1cc(-c2nnc(Nc3ccccc3)c3ccccc23)ccc1N1CCOCC1,8,-3,-21,/,10,-5,/
NC(=O)COC(=O)c1ccc(Cl)c(S(=O)(=O)N(Cc2ccccc2)c2ccc(Cl)cc2)c1,2,0,29,17,-7,2,/
CCCCCCCCN1C(=O)[C@@H](CC(=O)NCc2ccccc2)C[C@@]2(C(=O)OC)C1=C[C@H](C(C)C)O[C@@H]2C1CC1,/,/,/,/,/,39*,12
c1ccc2c(c1)NCC1CCCN21 (configuration not stated),2,6,4,-1,-1,37*,-1
N#Cc1cccc(-n2c(-c3ccccc3)nnc2-c2ccccc2)c1C#N,1,-3,21,1,4,3,/
NC(=S)N/N=C/c1ccc(/C=N/NC(N)=S)cc1,/,/,/,-4,-13,36*,3
O=C(NN=Cc1ccc(Cl)c([N+](=O)[O-])c1)C1CC1,0,0,2,/,/,/,/
N#CC(C#N)=Cc1ccc(N2CCOCC2)cc1,2,10,-4,3,-9,30*,-8
Cn1c(=O)c2nnn(N=C(c3ccccc3)C3CC3)c2n(C)c1=O,2,7,-4,/,/,/,/
CC1=C(C(=O)Nc2ccc([N+](=O)[O-])cc2)C(c2cccc(C(F)(F)F)c2)NC(=S)N1c1ccccc1 (configuration not stated),24,5,-28,10,1,31*,-16
COc1ccc(-n2nnnc2SCC(=O)c2cccc(OC)c2)cc1,14,1,-2,-1,-3,31*,-13
CCOc1ccc(N2C(=O)Nc3ccccc3C2(O)C(=O)NCc2ccc3c(c2)OCO3)cc1 (configuration not stated),2,6,-1,1,3,-7,/
Nc1ccc(C(=O)O)c(O)c1,7,/,4,1,3,2,/
Oc1ccc(CNc2ccccc2)c2cccnc12,3,3,-4,/,-3,/,/
COC(=O)C1=C(C)NC(C)=C(C(=O)OC2CCCN(Cc3ccccc3)C2)C1c1cccc([N+](=O)[O-])c1 (configuration not stated),-16,3,10,/,/,/,/
O=C1C(=O)N(CCCn2ccnc2)C(c2ccc(Cl)cc2)/C1=C(\O)c1ccc2c(c1)OCCO2 (configuration not stated),-2,-10,-4,-11,-2,48*,-12
CC=C(C)C(=O)OC1c2cc(OC)c(OC)c(OC)c2-c2c(cc3c(c2OC)OCO3)CC(C)[C@]1(C)O (some centres not stated),10,11,2,/,/,/,/
Cc1cc(C(=O)NN=Cc2cc(Br)c(Br)o2)n[nH]1,0,-8,1,/,/,/,/
COc1cccc(-c2cnc3c(NC=O)cc(-c4cccc(C(=O)N(C)C)c4)cn23)c1,/,/,/,/,/,7,/
COCCN1C=C2C(=O)C(C)(OC(=O)C3CCCC3)C(=O)C(c3ccccc3)=C2C=C1CCCC(=O)OC (configuration not stated),8,8,3,19,-7,34*,39*
SMILES,Sa RN4220 lethal,Mtb hypoxia inh,ugtP null kill,RecA intein inh,BJeLR lethal,CCHF vOTU inh-1,CCHF vOTU inh-2
COc1ccccc1NC(=O)CC(C)=NNC(=O)C12CC3CC(CC(C3)C1)C2,3,4,1,/,/,/,/
Fc1ccc(NC(=S)Nc2cccc3cnccc23)cc1,7,0,3,2,-5,50*,65*
C=CCn1c(NC(=O)c2ccccc2Cl)c(C#N)c2nc3ccccc3nc21,40,1,23,6,2,82*,45*
Cc1cc(C(=O)NN=Cc2c(C)nn(-c3ccccc3)c2C)n[nH]1,0,2,-3,/,/,/,/
COc1cc(/C=C2\C(=O)N(c3ccccc3)N=C2C)ccc1Oc1ccc([N+](=O)[O-])cc1[N+](=O)[O-],8,5,-3,/,/,48*,-1
CCc1ccc(N/C(SC)=C(/C#N)C(N)=O)cc1,-3,2,2,2,-1,/,/
CC(C)C[C@H](NC(=O)c1nc[nH]c1C(=O)NCCCCCNC(=O)OC(C)(C)C)C(=O)OCc1ccccc1,/,/,/,1,6,30*,16
Cc1sc2nc(SCc3nnc(-c4cccs4)o3)n(C3CCCC3)c(=O)c2c1C,0,5,11,4,3,31*,-2
Nc1c(C(=O)Nc2ccc3c(c2)OCCO3)nnn1Cc1ccc(Br)cc1,1,2,-1,1,15,31*,-9
O=C1NC(Cc2ccc(O)cc2)c2nc3cc(F)c(F)cc3c(=O)n2-c2cc3ccccc3cc21 (configuration not stated),/,/,/,/,/,30*,-17
COc1ccc(C(O)c2nc(-c3ccc4ccccc4c3)cs2)cc1 (configuration not stated),/,/,/,/,/,39*,-21
O=C1C=C(c2cccc(Br)c2)CC(c2ccc3c(c2)OCO3)C1 (configuration not stated),11,23,15,/,/,/,/
C=CCN1CC[C@@]2(C)c3cc(O)ccc3CC1C2C (some centres not stated),-3,-6,-1,/,/,/,/
CC(=O)N(/N=C1\Sc2ccccc2C1=O)c1ccccc1C,/,/,/,14,3,47*,38*
COc1ccc(C2C3C(=O)N(C(C)(C)C)C(=O)C3[C@]3(CC(C)C)C(=O)N(c4cccc(F)c4)C(=O)N23)cc1 (some centres not stated),4,3,3,/,/,/,/
O=C(COC(=O)c1ccc([N+](=O)[O-])s1)c1ccc[nH]1,/,/,/,/,/,58*,49*
Cc1ccc(C2(C)NC(=O)N(CC(=O)N3CCc4ccccc43)C2=O)cc1 (configuration not stated),0,-1,-8,/,/,11,/
CCOC(=O)C1(CCCc2ccccc2)CCN(C(=O)Cc2nonc2C)CC1,11,16,-4,3,8,31*,-2
